High-throughput results from PubChem.
Only some compounds are listed: those with a hit (about 2.7% of all), similar ones and a draw of the others.
PAX8 inh HTS: lowers PAX8-driven luciferase in RMG-I cells; hit rate 1.2% among 360,000; RMG-I TPO-luciferase reporter, SteadyGlo, 24 h; inhibition, % at 12.6 µM; AID 652154;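 active = mean replicate inhibition at least 60% with every replicate also reaching 60%; inconclusive = only one of the two criteria is met; inactive = mean below 60% and not all replicates reaching 60%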;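 also: luciferase light reporting Pax8 driven TPO promoter activity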
Env fusion inh: inhibitors of HIV Env-mediated cell fusion. hit rate 1.1% among 360,000. inhibition, % at 12.3 µM. AID 651610. HeLa-JRFL Env/CEM21 cell fusion, luciferase;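 active = mean replicate inhibition score of at least 50 and every replicate individually at or above 50; inconclusive = only one of the two criteria met; inactive = mean below 50 and not all replicates reaching 50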
EWS-Fli block: inhibitors of EWS/Fli oncoprotein transcriptional activity | AID 651661 | hit rate 0.67% among 350,000 | A673 NR0B1-luciferase reporter, viability-normalised | inhibition, % at 12.6 µM;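 active = mean inhibition of at least 50% after viability correction, with every replicate also passing that limit; inconclusive = mean reaches 50% but only one of two replicates passes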;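 also: firefly luciferase signal divided by Alamar Blue viability fluorescence both relative to DMSO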
INS-1E GSIS act: primary screen for activators of insulin secretion dependent on glucose, INS-1E cells, GLuc reporter luminescence | INS-1E GLuc reporter insulin secretion, 2-3 h | activation, % at 16.6 µM | hit rate 0.61% among 370,000 | AID 743287;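 active = lowest replicate activation of at least 40%, so every replicate reaches that level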
F508del corr: CFTR F508del correction in bronchial cells; CFBE cells, YFP halide quenching; stimulated with forskolin plus potentiator P3; % fluorescence drop versus neutral controls; activity (quench increase), % at 7.58 µM; hit rate 0.36% among 350,000; AID 720511;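 active = mean added fluorescence quench of at least 8% versus neutral control, with both replicates also reaching 8%; inconclusive = only one of the mean or replicate conditions met; inactive = mean below 8% and not both replicates reaching 8%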;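 also: cells transiently co-express mutant CFTR-F508del with the halide-sensitive YFP; corrector assay measuring rescue of mutant channel to the surface after 24 h compound exposure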
PGC1a acetyl inh: modulators of PGC1a acetylation. U2OS PGC1a acetylation, AlphaScreen anti-acetyl-lysine; with virally co-expressed GCN5 acetyltransferase. inhibition, % at 15.6 µM. hit rate 0.17% among 350,000. AID 651687;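 active = every replicate shows inhibition of at least 40%; inconclusive = mean inhibition at least 40% but some replicate below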
Of the large screens only hits and unclear results are named; the others gave an inactive call; [ ] = another dose, or the depositor's remark.

COc1ccc2c3c([nH]c2c1)[C@@H](CO)N(Cc1ccncc1)CC31CCN(C(=O)CN(C)C)CC1	none (no result: Env fusion inh)
COc1ccccc1NC(=O)CSc1nnc(-c2ccccc2)o1	INS-1E GSIS act 84 (no result: PGC1a acetyl inh)
C[C@@H]1CN([C@@H](C)CO)C(=O)c2cc(NS(=O)(=O)c3cn(C)cn3)ccc2O[C@@H](C)CCCCO[C@@H]1CN(C)C(=O)c1ccncc1	none
O=C(Nc1nnc(SCC(=O)N2CCCc3ccccc32)s1)c1cccc2ccccc12	EWS-Fli block 87.6 (no result: F508del corr, PGC1a acetyl inh)
Cc1ccc(S(=O)(=O)N2C[C@@H]3O[C@@H](CNS(=O)(=O)c4ccccc4C)CC[C@@H]32)cc1	none (no result: PAX8 inh HTS, Env fusion inh, INS-1E GSIS act, PGC1a acetyl inh)
C/C=C/c1ccc([C@H]2[C@H]3CN(S(=O)(=O)c4cccc(C)c4)CCCCN3[C@H]2CO)cc1	none (no result: Env fusion inh)
COc1cc(/C=N/NC(=O)c2ccc(N)cc2)ccc1OC(=O)c1cccc(C)c1	none (no result: EWS-Fli block, PGC1a acetyl inh)
COc1ccc(N2C(=O)CC(Sc3nnc(-c4ccccc4)o3)C2=O)cc1 (stereo unspecified)	PAX8 inh HTS 107 (no result: EWS-Fli block, INS-1E GSIS act, F508del corr)
CCCCCCCCC#Cc1nc(C)ccc1OC	INS-1E GSIS act 56
C/C=C/c1ccc([C@@H]2[C@H](CO)N3CCCCN(S(=O)(=O)c4ccccc4)C[C@@H]23)cc1	F508del corr 31.4 (no result: Env fusion inh)
CCN(CC)c1ccc(/C=N/NC(=O)c2cccc(S(=O)(=O)Nc3ccccc3OC)c2)cc1	none (no result: PGC1a acetyl inh)
CCOc1ccc2nc(NC(=O)CSCC(=O)Nc3cc(C)on3)sc2c1	EWS-Fli block 60 (no result: PGC1a acetyl inh)
O=C(Nc1nnc(-c2ccc(F)cc2)s1)C1CCN(S(=O)(=O)c2ccc(Cl)cc2)CC1	INS-1E GSIS act 60.0 (no result: EWS-Fli block, F508del corr, PGC1a acetyl inh)
CCOC(=O)N1CCN(C(=O)C[C@@H]2C[C@@]3(C(=O)OCC)CCC=C3N(Cc3ccc(Cl)cc3Cl)C2=O)CC1	none (no result: INS-1E GSIS act, PGC1a acetyl inh)
CC(C)NC(=O)N(C)C[C@@H]1OCc2ccccc2-c2c(n(C)c3ccccc23)C(=O)N([C@H](C)CO)C[C@@H]1C	none (no result: PAX8 inh HTS, Env fusion inh)
Cc1ccc(-c2csc3ncnc(SCC(=O)O)c23)cc1	none
O=C(Nc1ccccn1)c1ccc(C(=O)c2ccccc2)cc1	none
C[C@@H]1CN([C@@H](C)CO)C(=O)c2cccc(NS(=O)(=O)c3ccc(Cl)cc3)c2O[C@H]1CN(C)C(=O)Nc1ccc(C(F)(F)F)cc1	none (no result: PAX8 inh HTS, Env fusion inh)
C[C@@H]1CN([C@@H](C)CO)C(=O)c2cc(NC(=O)c3ccncc3)ccc2O[C@@H](C)CCCCO[C@@H]1CN(C)C(=O)Nc1ccc(C(F)(F)F)cc1	none (no result: PAX8 inh HTS, Env fusion inh)
c1ccc(CN(Cc2ccco2)C(c2ccncc2)c2nnnn2C2CCCC2)cc1 (stereo unspecified)	none (no result: PAX8 inh HTS, Env fusion inh, EWS-Fli block, INS-1E GSIS act, F508del corr)
Cc1ccc(-n2[nH]c(=O)c3cccnc32)cc1	none (no result: EWS-Fli block, INS-1E GSIS act, F508del corr, PGC1a acetyl inh)
Cn1nnnc1Sc1ncnc2scc(-c3ccc(-c4ccccc4)cc3)c12	PAX8 inh HTS 77 (no result: PGC1a acetyl inh)
COc1ccc(NC(=O)NCCCN2CCN(c3cc(C)ccc3C)CC2)cc1	Env fusion inh 59 (no result: PGC1a acetyl inh)
Cc1ccc(NC(=O)c2cc(C)n(-c3cccc(C)c3)c2C)cc1	none (no result: PGC1a acetyl inh)
CCN(CC)S(=O)(=O)c1cc(NC(=O)C2CCN(c3ncnc4sc(C)c(C)c34)CC2)ccc1Cl	PAX8 inh HTS 71.8 (no result: PGC1a acetyl inh)
Cc1noc(C)c1S(=O)(=O)N(C)C[C@@H]1Oc2ccc(NC(=O)NC3CCCCC3)cc2CC(=O)N([C@H](C)CO)C[C@@H]1C	Env fusion inh 77.8[16.7 µM]
Cc1noc(C)c1NC(=O)N(C)C[C@H]1OCCCC[C@H](C)Oc2ccc(NC(=O)CCC(F)(F)F)cc2C(=O)N([C@H](C)CO)C[C@@H]1C	none
O=C1c2cccnc2-c2ncccc21	none (no result: PAX8 inh HTS, Env fusion inh, EWS-Fli block, INS-1E GSIS act, F508del corr)
CC1(Cc2ccc(Cl)c(Cl)c2)C(=O)Nc2ccc(S(=O)(=O)NC3CCCCC3)cc21 (stereo unspecified)	Env fusion inh 57.1 (no result: PGC1a acetyl inh)
C[C@@H]1CCCCO[C@H](CN(C)Cc2ccc(C(F)(F)F)cc2)[C@H](C)CN([C@@H](C)CO)C(=O)c2cc(NS(=O)(=O)c3ccccc3)ccc2O1	none
COc1ccc2nc(N)sc2c1	none (no result: PAX8 inh HTS, EWS-Fli block, F508del corr)
Cc1ccc(S(=O)(=O)N(C)C[C@@H]2OCCCC[C@H](C)Oc3ccc(NS(=O)(=O)c4ccc(Cl)cc4)cc3C(=O)N([C@@H](C)CO)C[C@@H]2C)cc1	PAX8 inh HTS 67.9
Cc1ccc(S(=O)(=O)Nc2ccc3c(c2)C(=O)N([C@@H](C)CO)C[C@@H](C)[C@H](CN(C)C(=O)Nc2ccc(F)cc2)O3)cc1	none (no result: Env fusion inh)
Cc1noc(C)c1S(=O)(=O)N(C)C[C@@H]1Oc2ccc(NC(=O)NC3CCCCC3)cc2CC(=O)N([C@@H](C)CO)C[C@@H]1C	Env fusion inh 62.0[16.7 µM]
COCC(=O)Nc1ccc2c(c1)OC[C@H](C)N(Cc1cc(F)ccc1F)C[C@@H](C)[C@@H](OC)CN(C)C2=O	none (no result: Env fusion inh)
O=C(O)c1ccc(S(=O)(=O)N(Cc2ccc(F)cc2)C2CCCCC2)cc1	none (no result: INS-1E GSIS act)
C[C@H]1CCCCO[C@@H](CN(C)C)[C@@H](C)CN([C@@H](C)CO)C(=O)c2cc(NC(=O)c3ccccc3)ccc2O1	none
CCCc1nnc(NC(=O)CCS(=O)(=O)c2ccccc2)s1	PAX8 inh HTS 78.0 (no result: PGC1a acetyl inh)
